In ChEMBL document CHEMBL3433997, “St. Jude Leishmania screening dataset” (2016):

The compounds below were run against Solute carrier family 2, facilitated glucose transporter member 1 (Homo sapiens) (UniProt P11166) (assay: ST_JUDE_LEISH: Cytotoxicity at 2uM final concentration against transgenic Leishmania Mexicana promastigotes LmGLUT1 that are glucose transport deficient and complemented with the human glucose transporter GLUT1. Activity is measured by DNA content using SYBR green in vitro).
Chain of Solute carrier family 2, facilitated glucose transporter member 1 (Homo sapiens) (P11166 whole entry): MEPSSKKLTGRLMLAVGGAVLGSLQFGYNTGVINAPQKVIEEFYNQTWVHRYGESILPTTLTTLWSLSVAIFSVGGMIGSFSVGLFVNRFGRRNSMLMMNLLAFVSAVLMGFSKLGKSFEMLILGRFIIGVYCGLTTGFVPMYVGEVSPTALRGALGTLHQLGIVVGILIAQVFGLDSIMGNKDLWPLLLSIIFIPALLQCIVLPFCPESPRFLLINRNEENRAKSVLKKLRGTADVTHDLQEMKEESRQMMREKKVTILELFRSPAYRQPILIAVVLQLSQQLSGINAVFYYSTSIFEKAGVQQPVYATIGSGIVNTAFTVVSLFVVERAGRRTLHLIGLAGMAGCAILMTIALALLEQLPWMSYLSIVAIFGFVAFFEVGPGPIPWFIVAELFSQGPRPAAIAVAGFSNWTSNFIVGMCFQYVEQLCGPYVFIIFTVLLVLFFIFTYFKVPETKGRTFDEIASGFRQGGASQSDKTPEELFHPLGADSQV
Assay type: functional

SMILES | inhibition [%]
O=C(Nc1ccc(OC2CCN(Cc3ccsc3)C2)c(Cl)c1)c1cccs1 (stereo not given) | 2.98
Cc1nc2ccc(S(=O)(=O)Nc3ccc(C(=O)N[C@@H](CCC(=O)O)C(=O)O)cc3)cc2c(=O)[nH]1 | 0.38
COc1ccc2[nH]cc(C3CCN(CCCCCNC(=O)c4ccc(-c5ccccc5)cc4)CC3)c2c1 | 4.24
O=c1ccc2ccc(F)cc2n1CCN1CCC(NCc2ccc(-c3ccccn3)s2)CC1 | 4.21
CN1C(=O)C(=O)N(CCCCCONC(=N)N)C1=S | 9.86
COC(=O)c1ccc2nc(-c3cc(OC)c(O)c(C(=O)NC4CCN(Cc5ccccc5)CC4)c3)[nH]c2c1 | 8.4
CC(C)C1C(O)=C(c2ccc3ccccc3c2)C(=O)N1CC1CCCCC1 (stereo not given) | 1.23
Cc1cc(C(=O)CN2C(=O)NC3(CCOc4ccccc43)C2=O)c(C)n1Cc1ccc(F)cc1 (stereo not given) | 3.91
CCC(ON1C(N)=NC(N)=NC1(C)C)c1ccc(Cl)cc1 (stereo not given) | 6.11
Oc1cc(Nc2ccnc3cc(-c4ccc(CN5CCCCC5)o4)ccc23)c(Cl)cc1F | 3.23
COc1ccccc1Nc1nc(C)cc(NCc2ccc(-c3c(C)noc3C)cc2)n1 | 19.5
c1ccc(Oc2ccc(Nc3ccnc4cc(-c5ccc(CNCCN6CCOCC6)o5)ccc34)cc2)cc1 | 2.2
O=C(/C=C/c1ccc(Cl)c(Cl)c1)NCCCCCN1CCCN(C(=S)Nc2ccc(Cl)c(Cl)c2)CC1 | -0.53
CN1CCC(NCc2ccc(-c3ccc(Cl)cc3)cc2)CC1 | 5.65
Cc1cccc(CNc2nc(C)cc(N[C@@H](Cc3ccccc3)C(=O)NCc3cccc(F)c3)n2)c1 | 6.42
CN1CCN(CCNc2c3ccccc3nc3ccc4ccccc4c23)CC1 | 18.8
CCOc1ccc(-c2nonc2NC(=O)c2ccccc2F)cc1OCC | -0.17
O=C(NCCCCN1CCC(c2ccc3c(c2OCCCO)CCCC3)CC1)c1ccc(-c2ccc(C(F)(F)F)cc2)cc1 | 1.13
Oc1ccc2[nH]c(-c3cccs3)nc2c1CN1CCC(O)(c2ccccc2)CC1 | 10.6
CC(=O)c1sc2ccccc2c1O | -1.09

SMILES | inhibition [%]
N=C(N)NC(=O)Nc1cc(Br)c(Cl)c(C(F)(F)F)c1 | 4.79
O=C(Nc1ccc(-c2cccc(-c3nc4ccccc4[nH]3)c2)cc1)Nc1ccc(F)c(F)c1F | 0.73
CCCC(CNCc1ccccc1)CNc1cc(=O)c2ccccc2[nH]1 (stereo not given) | -0.08
Cc1cccc2nc(-c3cccc(-c4cccc(NC(=O)C(C)CN(C)C)c4)c3)[nH]c12 (stereo not given) | 1.51
CC(C)n1cc2c(ccc3nc(N)nc(N)c32)n1 | 7.23
C=CCOC(=O)N1CCC(CNCc2ccc(-c3cccc(-c4nc5cccc(C)c5[nH]4)c3)cc2)C1 (stereo not given) | -0.46
CC1(C)N=C(N)N=C(N)N1OCCCOc1cc(Cl)c(Cl)cc1Cl | 3.4
Cc1ccc2[nH]c3ccccc3c(=O)c2c1 | 0.1
COc1cc(-n2cnc3cc(-c4ccc(Cl)cc4)sc3c2=O)ccc1OCCN1CCC(c2cccc(NC(C)=O)c2)CC1 | 6.68
CC1(C)CCC(=Cc2ccc(Cl)cc2)CC1(O)Cn1ccnc1 (stereo not given) | 11.7
COc1ccc(O)cc1/C=N/Nc1ccnc2cc(Cl)ccc12 | 7.1
O=C(Nc1ccc(N2CCCCC2)c(Cl)c1)c1nc[nH]n1 | 2.18
COc1ccc2ncc(F)c(CCN3CC(O)C(CNCc4ccccc4)C3)c2n1 (stereo not given) | 7.65
Cc1[nH]c2ccccc2c1C(=O)C(C)Sc1nnc(-c2ccccc2Br)[nH]1 (stereo not given) | 0.54
O=[N+]([O-])c1ccccc1C=NN=c1cc[nH]c2ccccc12 | -2.55
O=C(Nc1cccc(CCNCc2ccccc2)c1)Nc1cccc2ccccc12 | 10.3
CCOc1ccc(-c2nonc2NC(=O)c2cccs2)cc1OCC | -0.24
OC(CNc1ccnc(Nc2ccc(Cl)cc2)n1)c1cccc(C(F)(F)F)c1 (stereo not given) | 1.93
CCN1CCN(c2cc(C)c3cc(NC(=O)c4ccc(N(CC)CC)cc4)ccc3n2)CC1 | -0.29
c1cc(CN2CCC(CCN3CCCCC3)CC2)cc(-c2csc(-c3nc4ccccc4[nH]3)c2)c1 | 7.93

These compounds were tested against Hexose transporter 1 (Plasmodium falciparum) (UniProt O97467) (assay: ST_JUDE_LEISH: Cytotoxicity at 2uM final concentration against transgenic Leishmania Mexicana promastigotes LmPfHT that are glucose transport deficient and complemented with the Plasmodium falciparum hexose transporter. Activity is measured by DNA content using SYBR green in vitro).
Assay type: functional

SMILES | inhibition [%]
O=C(Nc1ccc(OC2CCN(Cc3ccsc3)C2)c(Cl)c1)c1cccs1 (stereo not given) | 3.61
Cc1nc2ccc(S(=O)(=O)Nc3ccc(C(=O)N[C@@H](CCC(=O)O)C(=O)O)cc3)cc2c(=O)[nH]1 | -1.45
COc1ccc2[nH]cc(C3CCN(CCCCCNC(=O)c4ccc(-c5ccccc5)cc4)CC3)c2c1 | 3.36
O=c1ccc2ccc(F)cc2n1CCN1CCC(NCc2ccc(-c3ccccn3)s2)CC1 | 3.12
CN1C(=O)C(=O)N(CCCCCONC(=N)N)C1=S | 6.2
COC(=O)c1ccc2nc(-c3cc(OC)c(O)c(C(=O)NC4CCN(Cc5ccccc5)CC4)c3)[nH]c2c1 | 5.32
CC(C)C1C(O)=C(c2ccc3ccccc3c2)C(=O)N1CC1CCCCC1 (stereo not given) | 1.04
Cc1cc(C(=O)CN2C(=O)NC3(CCOc4ccccc43)C2=O)c(C)n1Cc1ccc(F)cc1 (stereo not given) | 2.31
CCC(ON1C(N)=NC(N)=NC1(C)C)c1ccc(Cl)cc1 (stereo not given) | 8.81
Oc1cc(Nc2ccnc3cc(-c4ccc(CN5CCCCC5)o4)ccc23)c(Cl)cc1F | 6.46
COc1ccccc1Nc1nc(C)cc(NCc2ccc(-c3c(C)noc3C)cc2)n1 | 9.8
c1ccc(Oc2ccc(Nc3ccnc4cc(-c5ccc(CNCCN6CCOCC6)o5)ccc34)cc2)cc1 | 2.86
O=C(/C=C/c1ccc(Cl)c(Cl)c1)NCCCCCN1CCCN(C(=S)Nc2ccc(Cl)c(Cl)c2)CC1 | -1.2
CN1CCC(NCc2ccc(-c3ccc(Cl)cc3)cc2)CC1 | 8.78
Cc1cccc(CNc2nc(C)cc(N[C@@H](Cc3ccccc3)C(=O)NCc3cccc(F)c3)n2)c1 | 6.57
CN1CCN(CCNc2c3ccccc3nc3ccc4ccccc4c23)CC1 | 17
CCOc1ccc(-c2nonc2NC(=O)c2ccccc2F)cc1OCC | 1
O=C(NCCCCN1CCC(c2ccc3c(c2OCCCO)CCCC3)CC1)c1ccc(-c2ccc(C(F)(F)F)cc2)cc1 | 3.02
Oc1ccc2[nH]c(-c3cccs3)nc2c1CN1CCC(O)(c2ccccc2)CC1 | 5.23
CC(=O)c1sc2ccccc2c1O | -1

SMILES | inhibition [%]
N=C(N)NC(=O)Nc1cc(Br)c(Cl)c(C(F)(F)F)c1 | 3.32
O=C(Nc1ccc(-c2cccc(-c3nc4ccccc4[nH]3)c2)cc1)Nc1ccc(F)c(F)c1F | -0.07
CCCC(CNCc1ccccc1)CNc1cc(=O)c2ccccc2[nH]1 (stereo not given) | -3.44
Cc1cccc2nc(-c3cccc(-c4cccc(NC(=O)C(C)CN(C)C)c4)c3)[nH]c12 (stereo not given) | 1.39
CC(C)n1cc2c(ccc3nc(N)nc(N)c32)n1 | 17.1
C=CCOC(=O)N1CCC(CNCc2ccc(-c3cccc(-c4nc5cccc(C)c5[nH]4)c3)cc2)C1 (stereo not given) | -0.4
CC1(C)N=C(N)N=C(N)N1OCCCOc1cc(Cl)c(Cl)cc1Cl | 4.05
Cc1ccc2[nH]c3ccccc3c(=O)c2c1 | 1.92
COc1cc(-n2cnc3cc(-c4ccc(Cl)cc4)sc3c2=O)ccc1OCCN1CCC(c2cccc(NC(C)=O)c2)CC1 | 3.81
CC1(C)CCC(=Cc2ccc(Cl)cc2)CC1(O)Cn1ccnc1 (stereo not given) | 6.85
COc1ccc(O)cc1/C=N/Nc1ccnc2cc(Cl)ccc12 | 5.98
O=C(Nc1ccc(N2CCCCC2)c(Cl)c1)c1nc[nH]n1 | -0.39
COc1ccc2ncc(F)c(CCN3CC(O)C(CNCc4ccccc4)C3)c2n1 (stereo not given) | 5.1
Cc1[nH]c2ccccc2c1C(=O)C(C)Sc1nnc(-c2ccccc2Br)[nH]1 (stereo not given) | 2.81
O=[N+]([O-])c1ccccc1C=NN=c1cc[nH]c2ccccc12 | 1.68
O=C(Nc1cccc(CCNCc2ccccc2)c1)Nc1cccc2ccccc12 | 11
CCOc1ccc(-c2nonc2NC(=O)c2cccs2)cc1OCC | 1.17
OC(CNc1ccnc(Nc2ccc(Cl)cc2)n1)c1cccc(C(F)(F)F)c1 (stereo not given) | 2.79
CCN1CCN(c2cc(C)c3cc(NC(=O)c4ccc(N(CC)CC)cc4)ccc3n2)CC1 | 2.18
c1cc(CN2CCC(CCN3CCCCC3)CC2)cc(-c2csc(-c3nc4ccccc4[nH]3)c2)c1 | 8.75
